A selection: hits, their analogues and other compounds. The true share with any hit is near 0.86%.
CDC25B-CDK2 inh – primary biochemical HTRF screen for blockers of M-phase inducer phosphatase 2 binding to CDK2/cyclin A; AID 1259370, 2018; 0.72% of 94,000 active; z-score (concentration not given with the values); HTRF CDC25B-CDK2/CyclinA binding, anti-His/anti-Flag; active compounds read high; P30305+P24941; in the data active means z-score above about 3.2
HIV TAR-Tat – TAR RNA-Tat peptide displacers, HIV-1, primary screen, biochemical, FRET, FAM/TAMRA-labeled Tat | HIV-1 TAR RNA, Tat peptide displacement FRET; active compounds read high | z-score (no concentration beside the values) | 0.6% of 100,000 active; active means z-score of 3 or more in at least 2 runs
Each line names hits and unclear results; the compound was inactive in the other large screens.

CCOc1ccc(C2/C(=C(/O)c3ccc(C)cc3)C(=O)C(=O)N2c2cccnc2)cc1 (stereo unspecified)	none
COCCn1c(C)cc(C(=O)C(=O)Nc2nnc(-c3ccco3)s2)c1C	HIV TAR-Tat 31
Cc1cc2c(cc3n2CC(C)(C(=O)NC2CCCCC2)N(C2CCCCC2)C3=O)o1 (stereo unspecified)	none (no result: CDC25B-CDK2 inh)
Fc1ccc(N2CCN(c3ncnc4c3cnn4-c3cccc(Cl)c3)CC2)cc1	none (no result: CDC25B-CDK2 inh)
CCCCN1COc2c(cc(Cl)c3cccnc23)C1	CDC25B-CDK2 inh 17
COc1ccccc1-n1cnc2cc(NCc3ccncc3)ccc21	CDC25B-CDK2 inh 13
CC(=O)c1sc(C2(c3ccc(Cl)cc3Cl)CC2)nc1C	none (no result: HIV TAR-Tat)
CCn1c[n+](CC(O)COc2ccccc2)c2cc(C)c(C)cc21 (stereo unspecified)	CDC25B-CDK2 inh 16
COc1cc2nc(N3CCN(C(=O)c4ccco4)CC3)nc(N)c2cc1OC	none
CCC(C)N1C(=O)c2cc3occc3n2CC1(C)C(=O)NC1CCC(C)CC1 (stereo unspecified)	none (no result: CDC25B-CDK2 inh)
CN(C)c1ccc(C(CNS(=O)(=O)c2ccccc2)N2CCOCC2)cc1 (stereo unspecified)	none (no result: CDC25B-CDK2 inh)
O=C1COc2cc(-c3c(N4CCCCC4)c(=O)c3=O)ccc2N1	none (no result: CDC25B-CDK2 inh)
COc1ccc(S(=O)(=O)Oc2ccc(C)cc2[N+](=O)[O-])cc1OC	none (no result: HIV TAR-Tat)
CN(C)CCCNc1cc(N2CCN(C3CCCCC3)CC2)c2noc3c2c1C(=O)c1ccccc1-3	HIV TAR-Tat 8.7
COc1ccc(-c2ccc3c(n2)sc2c(O)cc(=O)[nH]c23)cc1OC	none
COc1cc(/C=C/C2=NNC(=O)CC2)cc(OC)c1OC	none (no result: HIV TAR-Tat)
Cn1c(=O)c2c(nc(NCCOc3ccc(Cl)cc3)n2C)n(C)c1=O	none
O=C(c1cc(C2CC2)[nH]n1)N1CCN(c2ccccn2)CC1	none (no result: CDC25B-CDK2 inh)
O=C1N/C(=N\N=C\c2ccco2)SC1Cc1ccc(Cl)c(Cl)c1 (stereo unspecified)	none (no result: HIV TAR-Tat)
COc1ccc(NC(=O)c2sc(=S)n3c2[nH]c(=O)c2ccccc23)cc1OC	none (no result: CDC25B-CDK2 inh)
O=C1CSc2ccc(S(=O)(=O)NCc3ccco3)cc2N1	none (no result: CDC25B-CDK2 inh)
O=C(CSc1ccsc1[N+](=O)[O-])Nc1c(F)cc(F)cc1Br	none
COc1ccccc1N1CSC2=C(C#N)C(c3ccc(SC)cc3)CC(=O)N2C1 (stereo unspecified)	CDC25B-CDK2 inh 4.6
COc1ccc(O)c(-c2nc3c(c(=O)[nH]2)Cc2c(CO)cnc(C)c2O3)c1	HIV TAR-Tat 11
O=C1c2ccccc2-c2onc3c(N4CCOCC4)cc(NCCN4CCCC4)c1c23	none
O=C(c1ccc2c(c1)OCO2)N1CCc2c([nH]c3ccccc23)C1c1ccccc1 (stereo unspecified)	none (no result: CDC25B-CDK2 inh)
CC1CCN(S(=O)(=O)N2CCCC(C(=O)N3CCN(C(=O)c4ccco4)CC3)C2)CC1 (stereo unspecified)	none (no result: CDC25B-CDK2 inh)
COc1ccc(OCC(=O)Nc2nn3c(-c4ccco4)nnc3s2)cc1	HIV TAR-Tat 25
Cc1ccc2nc(Nc3nc4c(c(=O)[nH]3)CCCC4)nc(C)c2c1	none
O=C(NC1CC1)c1ccc(NC2=NC3CS(=O)(=O)CC3S2)cc1 (stereo unspecified)	none (no result: CDC25B-CDK2 inh)
COc1cc(O)c2c(c1)oc(=O)c1c3cc(O)c(O)cc3oc21	HIV TAR-Tat 38.1 (no result: CDC25B-CDK2 inh)
COc1cccc(C2CC(=O)N3CN(Cc4ccccc4)CSC3=C2C#N)c1OC (stereo unspecified)	CDC25B-CDK2 inh 5.55
Cc1ccccc1Nc1nc(NCc2ccco2)c2ccccc2n1	CDC25B-CDK2 inh 6
O=C1C2C(c3ccccc3)OC3(C(=O)c4ccccc4C3=O)C2C(=O)N1c1ccc(F)c(Cl)c1 (stereo unspecified)	none
COc1ccc(C2CC(=O)Nc3cc4c(cc32)OCO4)c(OC)c1 (stereo unspecified)	none (no result: HIV TAR-Tat)
CCOC(=O)C1CCCN(c2c(N3CCC(C(N)=O)CC3)c(=O)c2=O)C1 (stereo unspecified)	none
Cc1ccc(-c2c(N3CCc4ccccc43)c(=O)c2=O)cc1	none (no result: CDC25B-CDK2 inh)
CCCCOC(=O)CCn1[nH]c(=O)c2ccccc2c1=O	none (no result: HIV TAR-Tat)
COc1cc2nc(-n3nc(C)cc3C)n3nc(-c4ccccc4)nc3c2cc1OC	none
COc1ccc(Cl)c(Cn2c(NCCN)nc3c2c(=O)n(C)c(=O)n3C)c1	HIV TAR-Tat 3.6
O=C(NCc1ccccc1)c1sc(=S)n2c1[nH]c(=O)c1ccccc12	HIV TAR-Tat 8.4 (no result: CDC25B-CDK2 inh)
O=C(O)CC(CC(=O)NCc1ccco1)c1ccccc1 (stereo unspecified)	none (no result: HIV TAR-Tat)
COc1ccc(-c2[nH]nc3oc(=O)cc(C)c23)cc1	none (no result: HIV TAR-Tat)
O=c1c(SCc2c(F)cccc2Cl)nccn1-c1ccccc1	none (no result: CDC25B-CDK2 inh)
CC1CCCCN1CCN1C(=O)c2cc3ccccc3n2CC1(C)C(=O)NC1CCCCC1 (stereo unspecified)	HIV TAR-Tat 18 (no result: CDC25B-CDK2 inh)
Cc1ccc(NS(=O)(=O)c2cc3[nH]c4c(c3cc2C)C(=O)CCC4)cc1	none (no result: CDC25B-CDK2 inh)
CCC(C(=O)NC1CCC(C)CC1)n1c(C)c2cnn(-c3ccccc3)c(=O)c2c1C (stereo unspecified)	none
Oc1ccc(CN2CCN(c3ccccc3)CC2)c2cccnc12	none (no result: CDC25B-CDK2 inh)
O=C(O)c1ccccc1C(=O)Nc1ccc2c(c1)C(=O)c1ccccc1C2=O	CDC25B-CDK2 inh 7.8 (no result: HIV TAR-Tat)
O=c1ccc(-c2ccc(S(=O)(=O)NCC3CCN(Cc4ccc(F)cc4)CC3)s2)n[nH]1	none (no result: CDC25B-CDK2 inh)
COc1cccc2c1NC(C(=O)O)C1CC=CC21 (stereo unspecified)	HIV TAR-Tat 42
Cc1ccc2cc(NC(=O)C3CC(=O)N(Cc4ccc(F)cc4)C3)ccc2n1 (stereo unspecified)	CDC25B-CDK2 inh 6.6 (no result: HIV TAR-Tat)
Cc1csc2nc(CSc3nnc(NC(=O)COc4ccccc4)s3)cc(=O)n12	none (no result: CDC25B-CDK2 inh)
CCOC(=O)C1CCCN(C(=O)CCc2nnc3ccc(N4CCCC4)nn23)C1 (stereo unspecified)	none (no result: CDC25B-CDK2 inh)
CC(C)NC[C@H](O)c1ccc(O)c(O)c1	none (no result: HIV TAR-Tat)
O=C1c2ccccc2-c2onc3c(N4CCN(C5CCCCC5)CC4)cc(NCCO)c1c23	none
COc1ccc2oc(=O)c(-c3csc(Nc4ccccc4)n3)cc2c1	none (no result: HIV TAR-Tat)
Cc1c(Cl)cccc1Nc1ccccc1C(=O)O	none (no result: CDC25B-CDK2 inh)
COc1ccc(N2CSC3=C(C#N)C(c4ccccc4)CC(=O)N3C2)c(OC)c1 (stereo unspecified)	CDC25B-CDK2 inh 4.3
Cc1cc2c(cc3n2CC(C)(C(=O)NC2CCCCC2)N(C(C)C)C3=O)o1 (stereo unspecified)	HIV TAR-Tat 7.2 (no result: CDC25B-CDK2 inh)
CCc1nnc2sc(NC(=O)c3ccco3)nn12	none
Clc1cccc(CNc2ncnc3c2cnn3-c2ccccc2)c1	none (no result: CDC25B-CDK2 inh)
Cc1cc(-c2ccc(=O)[nH]n2)cc(S(=O)(=O)N2CCN(c3ccccc3)CC2)c1C	none (no result: CDC25B-CDK2 inh)
CCN(CC)S(=O)(=O)c1ccc2c(c1)NC(=O)CCS2	none (no result: CDC25B-CDK2 inh)
Cc1ccc(Nc2nc(-c3ccc(O)c(O)c3)cs2)nc1	HIV TAR-Tat 16
CCOC(=O)[C@@H]1Nc2ccc(C(=O)O)cc2[C@@H]2C=CC[C@H]12	CDC25B-CDK2 inh 15, HIV TAR-Tat 17
O=c1c(O)c(-c2cc(O)c(O)c(O)c2)oc2cc(O)cc(O)c12	HIV TAR-Tat 38
CC(C)CCNC(=O)CCS(=O)(=O)c1cc(Br)cc2c1N(C(=O)C1CC1)CC2	none (no result: HIV TAR-Tat)
Cc1cc(C)cc(N2C(=O)c3cc4occc4n3CC2(C)C(=O)NC2CCC(C)CC2)c1 (stereo unspecified)	HIV TAR-Tat 12 (no result: CDC25B-CDK2 inh)
O=C(CSc1nnc2c(n1)-c1cccc3cccc-2c13)Nc1ccc(Cl)c(C(=O)O)c1	none
COCCNC(=O)Nc1ccc2sc(NS(=O)(=O)c3ccccc3)nc2c1	none (no result: CDC25B-CDK2 inh)
Oc1ccccc1CNc1nc2c(s1)CCc1ccccc1-2	none
COc1ccc(-c2nnc3c4cc5c(cc4n(Cc4ccccc4F)cc2-3)OCCO5)cc1OC	CDC25B-CDK2 inh 7.3
O=C(COc1ccc(S(=O)(=O)NC2CCCCC2)cc1)NCC1CCCO1 (stereo unspecified)	none
Cc1cc2nc(CSc3ccccc3N)c(=O)[nH]c2cc1C	none (no result: CDC25B-CDK2 inh)
Cc1ccc(-c2c(N3CCN(c4cc(C)ccc4C)CC3)c(=O)c2=O)cc1	none (no result: CDC25B-CDK2 inh)
N#CC1=C2SCN(C3CCCCC3)CN2C(=O)CC1c1ccc(F)cc1 (stereo unspecified)	none
CCN(CC)c1ccc(C2CC(=O)C3=C(C2)Nc2ccccc2NC3c2ccco2)cc1 (stereo unspecified)	HIV TAR-Tat 25
CSc1ccc(CCNC(=O)CSc2ccsc2[N+](=O)[O-])cc1	none

Screening data (PubChem BioAssay)
